Screening results from PubChem.
Only some compounds are listed: those with a hit (about 1.6% of all), similar ones and a draw of the others.
KCNQ2 block: KCNQ2 (rat) channel inhibition; CHO-K1 KCNQ2, FluxOR thallium flux, 20 min; stronger effect = lower value; B-score at 10 µM; 310,000 compounds, 1.1% hits; AID 2156;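 active means fluorescence ratio B-score at most minus 3 library SDs, with starting brightness B-score within 2 library SDs, cut at about -5.5 in these data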
Target sequence (O88943 whole entry, looked up): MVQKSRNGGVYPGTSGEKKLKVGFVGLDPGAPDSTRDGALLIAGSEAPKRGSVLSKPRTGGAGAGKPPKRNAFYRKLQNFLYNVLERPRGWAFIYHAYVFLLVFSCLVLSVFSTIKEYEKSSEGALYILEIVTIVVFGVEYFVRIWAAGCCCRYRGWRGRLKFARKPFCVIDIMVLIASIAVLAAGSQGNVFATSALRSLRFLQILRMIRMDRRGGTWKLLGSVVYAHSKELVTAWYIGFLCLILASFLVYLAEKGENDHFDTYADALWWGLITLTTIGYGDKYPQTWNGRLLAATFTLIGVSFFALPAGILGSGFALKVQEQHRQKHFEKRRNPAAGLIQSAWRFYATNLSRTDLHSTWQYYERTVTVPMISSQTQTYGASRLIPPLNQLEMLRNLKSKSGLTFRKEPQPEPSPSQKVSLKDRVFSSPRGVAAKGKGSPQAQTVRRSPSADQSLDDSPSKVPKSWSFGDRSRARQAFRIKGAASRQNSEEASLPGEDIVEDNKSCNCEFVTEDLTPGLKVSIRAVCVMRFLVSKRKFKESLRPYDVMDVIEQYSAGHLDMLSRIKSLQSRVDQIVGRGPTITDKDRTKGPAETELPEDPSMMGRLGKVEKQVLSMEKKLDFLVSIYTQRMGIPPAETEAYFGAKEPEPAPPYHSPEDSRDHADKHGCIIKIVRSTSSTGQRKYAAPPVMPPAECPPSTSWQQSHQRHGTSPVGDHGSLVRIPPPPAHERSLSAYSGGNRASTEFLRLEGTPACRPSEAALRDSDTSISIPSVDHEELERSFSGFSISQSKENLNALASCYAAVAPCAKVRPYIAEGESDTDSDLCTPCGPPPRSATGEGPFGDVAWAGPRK
KCNQ2 enhance: enhances the rat KCNQ2 potassium channel; AID 2239; B-score at 10 µM; CHO-K1 KCNQ2, FluxOR thallium flux fluorescence; stronger effect = higher value; 310,000 compounds, 0.54% hits; O88943;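 active means fluorescence ratio B-score at least 3 SD of library B-scores, with initial fluorescence B-score within 3 of them, cut at about 5.3 in these data; same plate scores as AID 2156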;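 further: B-score of peak minus minimum over baseline fluorescence ratio after K+ and Tl+ stimulus; positive B-score means potentiation of KCNQ2 with more thallium influx and brighter signal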
* = called active by the depositor; i = inactive; x = no result given.

SMILES | KCNQ2 block | KCNQ2 enhance
O=C(Nc1ccc2c(c1)OCCO2)c1cc2sccc2n1Cc1ccc(F)cc1 | -6.14* | -6.14
Cc1ccc(-c2noc(CN(C(=O)CCCN3C(=O)c4ccccc4C3=O)C(C)C)n2)cc1 | i | x
C/C(=N\Nc1nc(C)cc(-c2ccccc2)n1)c1ccc(C)o1 | -6.07* | -6.07
Cc1ccc(C(=O)COc2cc(O)c3c(=O)cc(-c4ccccc4)oc3c2)cc1 | i | x
COc1ccc(C)cc1S(=O)(=O)N(C)CC(=O)N1CCN(c2ccccc2)CC1 | i | x
CCN(CC)C(=O)c1sc2nc(-c3cccs3)cc(-c3cccs3)c2c1N | i | x
COc1cc(Br)ccc1C1CC(=O)C(C)C(c2ccc(Br)cc2OC)N1 (stereo not drawn) | i | x
Cc1ccccc1NC(=O)c1cccc2c1C(=O)N(C1CCCCC1)C2 | i | x
Cc1cc(NCc2ccccn2)n2ncc(-c3ccc(Cl)cc3)c2n1 | i | 0.08
O=C(CN1CCOCC1)Nc1ccc(Cl)cn1 | i | x
CC(C)CN1CN(Cc2ccccc2)CNC1=S | i | 0.61
CN1C(=O)CSC1=NC12CC3CC(CC(C3)C1)C2 | i | x
O=C(COc1ccc(Br)cc1)N1CCC(c2ccccc2)C1 (stereo not drawn) | -5.58* | -5.58
COC(=O)c1cc(Br)c(N)cc1OC | i | 0.2
CCc1nc(Sc2nnnn2-c2ccccc2)c2c3c(sc2n1)CCCC3 | -5.92* | -5.92
Cc1ccc(Nc2cc(C)nn2-c2nc(C)cc(C)n2)cc1 | i | 2.04
CC(=O)N[C@H]1[C@H](Oc2ccc3c(c2)CCC2C3CC[C@]3(C)C(=O)CCC23)O[C@H](CO)[C@@H](O)[C@@H]1O (stereo partly drawn) | i | 0.95
Fc1ccc(NC(=S)Nc2nccs2)cc1 | i | 7.32*
CN(CC1CCOCC1)C(=O)CC1C(=O)NCCN1Cc1cccc(Oc2ccccc2)c1 (stereo not drawn) | i | 0.57
O=C(Nc1nc2cc3c(cc2s1)OCCO3)c1ccc([N+](=O)[O-])o1 | i | x
COc1ccc(CCNc2nc(C)nc3c2oc2ccccc23)cc1OC | -5.63* | -5.63
O=C1c2ccsc2SCCN1Cc1c(Cl)cccc1Cl | -6.65* | -6.65
CC(=O)c1c(C)[nH]c(C(=O)NNC(=O)COc2ccc(Cl)cc2C)c1C | -5.82* | -5.82
CCN(CC)C(=O)C(Sc1nnnn1-c1ccc(O)cc1)c1ccccc1 (stereo not drawn) | -6.09* | -6.09
Cc1ccc(C)c(S(=O)(=O)Nc2ccc(C(=O)N3CCC3)cc2)c1 | i | x
SMILES | KCNQ2 block | KCNQ2 enhance
Cc1ccc(C(=O)Nc2ccc(N3CCOCC3)cc2N2CCOCC2)cc1 | i | x
COC(=O)Cn1c2ccc(OC)cc2c2nc3ccccc3nc21 | -5.71* | -5.71
Nc1nc(Oc2ccc(F)cc2)c(Br)c(=O)[nH]1 | i | 0.37
C=CCOC(=O)C1=C[C@@H](c2csc3ccccc23)[C@H](CCCO)[C@@H](OCC)O1 | i | x
Cc1cc(C)c2[nH]c(O)c(N=NC(=S)NCC3CCCO3)c2c1 (stereo not drawn) | i | 1.22
Cc1cc(/C=C(\C#N)C(=O)NCc2ccco2)c(C)n1-c1cccnc1 | i | 0.47
CN(C)C(=O)c1cn(-c2ccccc2)nc1-c1cccs1 | i | 0.55
CC1CCC(C(C)C)C(OC(=O)COC(=O)c2cc(O)ccc2N)C1 (stereo not drawn) | i | 0.16
CCn1c(SCC(=O)NC2CCCCC2)nc2ccccc2c1=O | i | 0.23
CCOc1ccccc1C(=O)NC(C(=O)OCC(=O)Nc1nnc(-c2ccccc2)o1)C(C)C (stereo not drawn) | i | x
C=C(C)CSc1cc(C)nc2c(-c3ccccc3)c(C)nn12 | i | x
Cn1nnnc1SCC(=O)Nc1ccccc1C(N)=O | i | 4.76
CCN1CCN(c2cc(C)c3cc(NC(=S)N4CCCC(C)C4)ccc3n2)CC1 (stereo not drawn) | i | 0.08
O=C(/C=C/c1ccccc1)N1CCN(CCN2C(=O)c3cccc4cccc(c34)C2=O)CC1 | i | x
O=C(NNc1cc(N2CCOCC2)nc(N2CCOCC2)n1)c1ccc(Cl)c(Cl)c1 | i | 3.14
COC(C(=O)Nc1ccnn1C1CCN(Cc2ccc(CO)o2)CC1)c1ccccc1 (stereo not drawn) | i | x
Cc1cccc(C(=O)NCC(=O)Nc2ccncc2)c1 | i | x
O=C(c1c(Cl)cccc1Cl)N1CCN(c2ncccn2)CC1 | i | x
O=C(NNc1cc(C(F)(F)F)nc2ccccc12)Nc1cccc(Cl)c1 | i | 0.16
CCCN(CCC)S(=O)(=O)c1cc2c3c(c1)CCN3C(=O)CC2 | i | x
CC(C)(C)c1ccccc1N=Cc1ccc2ccccc2n1 | -6.41* | -6.41
COc1ccc(CNC(=O)COC(=O)c2ccc(OCc3c(C)noc3C)cc2)cc1OC | i | 0.44
CCN(c1ccccc1)S(=O)(=O)c1cc(C(=O)Nc2ccccc2Cl)ccc1F | -6.01* | -6.01
CC(C(=O)Nc1ccc(F)c(F)c1F)N(C)Cc1cccs1 (stereo not drawn) | i | x
Cc1ccc(S(=O)(=O)c2c(C)nn(C(C)(C)C)c2OC(=O)C2CCCC2)cc1 | i | x
SMILES | KCNQ2 block | KCNQ2 enhance
CCCN1C(=O)c2ccccc2NC1c1ccc(Cl)c(Cl)c1 (stereo not drawn) | i | x
CCOc1ccc(C2=NNC(c3cccs3)=Nc3ccc(OC)cc32)cc1 | -5.62* | -5.62
Cc1ccccc1NC(=O)NCc1ccccn1 | i | x
COc1ccc(-c2cnc(SCC(=O)Nc3nc(C(C)(C)C)cs3)n2Cc2ccco2)cc1 | -8.27* | -8.27
O=C(NCc1ccc2c(c1)OCO2)c1ccc(N2CCCCCC2)c([N+](=O)[O-])c1 | i | 2.51
COC(=O)Cn1c(=O)c2c(nc(Br)n2Cc2ccccc2Cl)n(C)c1=O | -5.84* | -5.84
CCOC(=O)c1ccccc1NC(=O)c1cn(-c2ccc(C)c(C)c2)c(=O)c2ccccc12 | -6.42* | -6.42
COC(=O)c1cccc(COC(=O)c2ccc(N(C)C)cc2)c1 | -6.49* | -6.49
c1ccc(Nc2scc(-c3ccccc3)[n+]2Cc2ccco2)cc1 | -6.44* | -6.44
Nc1c(C(=O)Nc2ccccc2Cl)nnn1-c1ccc2c(c1)OCCO2 | i | x
CCOC(=O)CCc1c(C)nc2c(c(C)nn2C(C)(C)C)c1C | -7.78* | -7.78
O=C(NC(=O)c1ccc(F)cc1F)Nc1ccc(Cl)cc1 | i | x
CCOc1c(C)cnc2c1c(=O)n(Cc1cccc(Cl)c1)c(=O)n2C | i | x
O=C(CSc1n[nH]c(=O)n1Cc1ccccc1)Nc1ccc(F)c(F)c1F | i | 0.26
Cc1ccc(Cl)cc1N1CCN(C(=O)c2cn(C)c(=O)c3c2c2ccccc2n3C)CC1 | -7.5* | -7.5
Cc1cc(Br)c(NC(=O)CCl)c(Br)c1 | i | 6*
COc1ccc(C)cc1NS(=O)(=O)c1ccc(NS(=O)(=O)c2ccc(NC(C)=O)cc2)cc1 | i | 0.06
Cc1nn(CC(=O)NCCC2=CCCCC2)c(C)c1[N+](=O)[O-] | i | 0.98
CC(=O)NCC(=O)OCC(=O)c1ccc(C)c(C)c1 | i | x
CCN(CC)c1ccc(C(=O)OCC(=O)Nc2ccccc2-c2ccccc2)cc1 | -6.5* | -6.5
Cc1noc(C)c1COc1cccc(C(=O)OCC(=O)NCCN2C(=O)CSC2=O)c1 | i | 8.35*
